Reference: ChEMBL document CHEMBL1157539, “Thousands of chemical starting points for antimalarial lead identification” (Nature, 2010)

How the values were obtained:
Type in all cases: functional
Plasmodium falciparum [1] = test: GSK_TCMDC: Inhibition of Plasmodium falciparum 3D7 in whole red blood cells, using parasite LDH activity as an index of growth. Test compounds present at 2uM
Plasmodium falciparum [2] = test: GSK_TCMDC: Inhibition of Plasmodium falciparum Dd2 in whole red blood cells, using parasite LDH activity as an index of growth. Test compounds present at 2uM
HepG2 = test: GSK_TCMDC: Percent inhibition of human HepG2 cell line. Test compounds present at 10uM.

CCCC1(NC[C@@H](O)[C@H](Cc2ccccc2)NC(=O)c2cc(NCC)cc(N3CCCCS3(=O)=O)c2)CCCCC1.Cl
Inhibition (Plasmodium falciparum [1]): 100% | Inhibition (Plasmodium falciparum [2]): 98% | Inhibition (HepG2): 4%

Cc1ccc(O)c(C(=O)c2cc(C(=O)Nc3ccccc3C)c(=O)n(-c3ccccc3C)c2)c1
Inhibition (Plasmodium falciparum [1]): 98% | Inhibition (Plasmodium falciparum [2]): 81% | Inhibition (HepG2): 0%

Cc1cc(N[C@@H](CC(C)C)C(=O)NCc2cccc(F)c2)nc(NCCc2ccc(F)cc2)n1.O=C(O)C(F)(F)F
Inhibition (Plasmodium falciparum [1]): 90% | Inhibition (Plasmodium falciparum [2]): 6% | Inhibition (HepG2): 0%

Cc1ccc2nc(-c3ccc(C(=O)NC4CCN(Cc5ccccc5)CC4)s3)[nH]c2c1
Inhibition (Plasmodium falciparum [1]): 97% | Inhibition (Plasmodium falciparum [2]): 83% | Inhibition (HepG2): 13%

Cn1cccc1C(=O)C(=O)Nc1cccc(-c2ccc(-c3nc4cc(C(F)(F)F)ccc4[nH]3)cc2)c1
Inhibition (Plasmodium falciparum [1]): 94% | Inhibition (Plasmodium falciparum [2]): 27% | Inhibition (HepG2): 62%

Cc1cc(-c2cccc(CNC3CCN(C)CC3)c2)ccc1S(=O)(=O)NCCc1ccccn1.O=C(O)C(F)(F)F
Inhibition (Plasmodium falciparum [1]): 97% | Inhibition (Plasmodium falciparum [2]): 72% | Inhibition (HepG2): 22%

O=C1SC(=Cc2ccc(O)c(O)c2)C(=O)N1c1ccccc1
Inhibition (Plasmodium falciparum [1]): 91% | Inhibition (Plasmodium falciparum [2]): 17% | Inhibition (HepG2): 12%

CC[C@H](NC(=O)c1c(N)c(-c2sccc2Cl)nc2ccccc12)c1ccccc1
Inhibition (Plasmodium falciparum [1]): 99% | Inhibition (Plasmodium falciparum [2]): 92% | Inhibition (HepG2): 0%

O=C(/C=C/c1ccc(Cl)c(Cl)c1)NCCCCCN1CCCN(C(=O)Nc2ccc(Br)cc2)CC1
Inhibition (Plasmodium falciparum [1]): 99% | Inhibition (Plasmodium falciparum [2]): 0% | Inhibition (HepG2): 38%

CC(C)n1ncc2c3c(N)nc(N)nc3ccc21
Inhibition (Plasmodium falciparum [1]): 98% | Inhibition (Plasmodium falciparum [2]): 6% | Inhibition (HepG2): 64%

FC(F)(F)c1ccc2[nH]c(-c3ccc(-c4cccc(CNCCN5CCNCC5)c4)cc3)nc2c1.O=C(O)C(F)(F)F
Inhibition (Plasmodium falciparum [1]): 92% | Inhibition (Plasmodium falciparum [2]): 2% | Inhibition (HepG2): 13%

FC(F)(F)c1ccc2[nH]c(-c3cccc(-c4cccc(CNCc5cnn(-c6ccccc6)n5)c4)c3)nc2c1.O=C(O)C(F)(F)F
Inhibition (Plasmodium falciparum [1]): 100% | Inhibition (Plasmodium falciparum [2]): 28% | Inhibition (HepG2): 6%

O=C(Nc1cccc(CN2CCN(C(=O)c3cccc(F)c3)CC2)c1)c1cccs1.O=C(O)C(F)(F)F
Inhibition (Plasmodium falciparum [1]): 95% | Inhibition (Plasmodium falciparum [2]): 95% | Inhibition (HepG2): 17%

CCCC(=O)c1cnc2c(Oc3cc(Cl)ncn3)cccc2c1Nc1ccccc1C
Inhibition (Plasmodium falciparum [1]): 99% | Inhibition (Plasmodium falciparum [2]): 85% | Inhibition (HepG2): 6%

O=C(NCc1cccc2ccccc12)C1CCCN(C(=O)c2ccc(O)c(-c3ccc(Cl)c(Cl)c3)c2)C1 (configuration not stated)
Inhibition (Plasmodium falciparum [1]): 92% | Inhibition (Plasmodium falciparum [2]): 23% | Inhibition (HepG2): 1%

CN(C)CCCOc1ccc(CCNCc2cccc(Oc3ccc(Cl)cc3)c2)cc1.O=C(O)C(F)(F)F
Inhibition (Plasmodium falciparum [1]): 94% | Inhibition (Plasmodium falciparum [2]): 26% | Inhibition (HepG2): 57%

O=C(/C=C/c1ccc(Cl)c(Cl)c1)NC1CCC(CN2CCC(Cc3cc4ccccc4[nH]3)CC2)CC1 (configuration not stated)
Inhibition (Plasmodium falciparum [1]): 100% | Inhibition (Plasmodium falciparum [2]): 74% | Inhibition (HepG2): 99%

CC(C)n1cc2c(ccc3nc(N)nc(N)c32)n1
Inhibition (Plasmodium falciparum [1]): 92% | Inhibition (Plasmodium falciparum [2]): 0% | Inhibition (HepG2): 65%

Cn1cc(C(=O)Nc2cccc(-c3cccc(-c4nc5ccccc5[nH]4)c3)c2)n(C)c1=O
Inhibition (Plasmodium falciparum [1]): 99% | Inhibition (Plasmodium falciparum [2]): 60% | Inhibition (HepG2): 0%

COc1cc(C(=O)NC2CCN(Cc3ccccc3)CC2)ccc1-c1nc2cc(Cl)c(Cl)cc2[nH]1
Inhibition (Plasmodium falciparum [1]): 100% | Inhibition (Plasmodium falciparum [2]): 100% | Inhibition (HepG2): 14%

COc1cc2c(c(Cl)c1OC)CCN(Cc1ccccc1)CC2c1ccc(NC(=O)C(F)(F)F)cc1 (configuration not stated)
Inhibition (Plasmodium falciparum [1]): 85% | Inhibition (Plasmodium falciparum [2]): 79% | Inhibition (HepG2): 0%

CC(C)CNCc1cccc(-c2cccc(CN(CCN(C)C)C(=O)Nc3ccccc3)c2)c1.O=C(O)C(F)(F)F
Inhibition (Plasmodium falciparum [1]): 99% | Inhibition (Plasmodium falciparum [2]): 62% | Inhibition (HepG2): 34%

Cc1cccc2nc(-c3ccc(-c4ccc(CN5CCCC(N)C5)cc4)s3)[nH]c12.O=C(O)C(F)(F)F (configuration not stated)
Inhibition (Plasmodium falciparum [1]): 100% | Inhibition (Plasmodium falciparum [2]): 100% | Inhibition (HepG2): 29%

CCn1c(-c2nonc2N)nc2c(-c3cccc(NC(=O)Nc4cccc(OC)c4)c3)ncc(OCCCN)c21.O=C(O)C(F)(F)F
Inhibition (Plasmodium falciparum [1]): 92% | Inhibition (Plasmodium falciparum [2]): 69% | Inhibition (HepG2): 1%

COc1ccc2ncc(C#N)c(CCN3CCC(NCc4ccc5c(c4)NC(=O)CO5)CC3)c2c1.Cl
Inhibition (Plasmodium falciparum [1]): 99% | Inhibition (Plasmodium falciparum [2]): 43% | Inhibition (HepG2): 25%

O=C(NCCCNc1nc2ccccc2[nH]1)c1cccc(OC(F)(F)F)c1
Inhibition (Plasmodium falciparum [1]): 100% | Inhibition (Plasmodium falciparum [2]): 27% | Inhibition (HepG2): 12%

Cc1cccc2nc(-c3ccc(-c4cccc(C(=O)NCCN5CCCC5)c4)s3)[nH]c12
Inhibition (Plasmodium falciparum [1]): 94% | Inhibition (Plasmodium falciparum [2]): 2% | Inhibition (HepG2): 22%

CCNc1cc(C(=O)N[C@@H](Cc2ccccc2)[C@H](O)CNC(C)CCCC(C)C)cc(N2CCCS2(=O)=O)c1.O=CO (some centres not stated)
Inhibition (Plasmodium falciparum [1]): 99% | Inhibition (Plasmodium falciparum [2]): 98% | Inhibition (HepG2): 2%

CNc1ccc(CNCc2cccc(-c3ccc(-c4nc5cccc(C)c5[nH]4)cc3)c2)cc1.O=C(O)C(F)(F)F
Inhibition (Plasmodium falciparum [1]): 100% | Inhibition (Plasmodium falciparum [2]): 83% | Inhibition (HepG2): 26%

Cc1nc2nc(N)nc(N)c2c(C)c1Cc1ccccc1Cl.Cl
Inhibition (Plasmodium falciparum [1]): 93% | Inhibition (Plasmodium falciparum [2]): 0% | Inhibition (HepG2): 63%

COc1ccccc1C1CCN(C2CCC(NC(=O)/C=C/c3cc(C(F)(F)F)ccc3F)CC2)CC1 (configuration not stated)
Inhibition (Plasmodium falciparum [1]): 97% | Inhibition (Plasmodium falciparum [2]): 32% | Inhibition (HepG2): 39%

O=C(NCCCN1CCC(Cc2ccccc2)CC1)c1cc2c(Cl)nc3ccccc3c2s1
Inhibition (Plasmodium falciparum [1]): 98% | Inhibition (Plasmodium falciparum [2]): 40% | Inhibition (HepG2): 22%

O=C(CC1SC(N2N=C(c3cccs3)CC2c2ccccc2)=NC1=O)Nc1ccccc1F (configuration not stated)
Inhibition (Plasmodium falciparum [1]): 87% | Inhibition (Plasmodium falciparum [2]): 76% | Inhibition (HepG2): 9%

CC(C)(C)Nc1cc(C(=O)N[C@@H](Cc2ccccc2)[C@H](O)CNC2CCOCC2)cc(N2CCCCS2(=O)=O)c1
Inhibition (Plasmodium falciparum [1]): 99% | Inhibition (Plasmodium falciparum [2]): 98% | Inhibition (HepG2): 0%

CC(C)(C)OC(=O)Cn1cnc2cc(NC(=O)c3cc([N+](=O)[O-])cc([N+](=O)[O-])c3)ccc21
Inhibition (Plasmodium falciparum [1]): 100% | Inhibition (Plasmodium falciparum [2]): 97% | Inhibition (HepG2): 11%

CCN1CCC(N2CCC(C(=O)Nc3cccc(-c4cccc(Cl)c4)c3)CC2)CC1
Inhibition (Plasmodium falciparum [1]): 91% | Inhibition (Plasmodium falciparum [2]): 82% | Inhibition (HepG2): 54%

CNCCNCc1cccc(-c2ccc(-c3nc4ccccc4[nH]3)s2)c1.O=C(O)C(F)(F)F
Inhibition (Plasmodium falciparum [1]): 99% | Inhibition (Plasmodium falciparum [2]): 9% | Inhibition (HepG2): 8%

Br.CC(C)(Cc1ccc(Cl)cc1)NCCCCCCNCCc1ccc(O)c(O)c1
Inhibition (Plasmodium falciparum [1]): 90% | Inhibition (Plasmodium falciparum [2]): 0% | Inhibition (HepG2): 45%

Cc1nc(Nc2ccc(F)cc2)nc(N2CCc3cc(O)ccc3C2C)c1C.Cl (configuration not stated)
Inhibition (Plasmodium falciparum [1]): 99% | Inhibition (Plasmodium falciparum [2]): 97% | Inhibition (HepG2): 0%

N#Cc1cccc(C(=O)Nc2cccc(-c3ccc(CN4CCC(O)CC4)cc3)c2)c1.O=C(O)C(F)(F)F
Inhibition (Plasmodium falciparum [1]): 86% | Inhibition (Plasmodium falciparum [2]): 2% | Inhibition (HepG2): 15%

Cc1ccc(C(C(=O)Nc2ccc(N3CCNCC3)c(Cl)c2)c2ccccc2)cc1 (configuration not stated)
Inhibition (Plasmodium falciparum [1]): 97% | Inhibition (Plasmodium falciparum [2]): 93% | Inhibition (HepG2): 23%

Cc1cccc2nc(-c3ccc(-c4ccc(CNCC(C)C)cc4)cc3)[nH]c12.O=C(O)C(F)(F)F
Inhibition (Plasmodium falciparum [1]): 100% | Inhibition (Plasmodium falciparum [2]): 90% | Inhibition (HepG2): 14%

COc1ccc2ccccc2c1C=NN=c1cc(C)[nH]c2cc(C(F)(F)F)ccc12
Inhibition (Plasmodium falciparum [1]): 92% | Inhibition (Plasmodium falciparum [2]): 4% | Inhibition (HepG2): 1%

CN1CCC(Oc2ccc(NC(=O)c3ccc4c(=O)n(Cc5ccccc5)cnc4c3)cc2Cl)CC1
Inhibition (Plasmodium falciparum [1]): 95% | Inhibition (Plasmodium falciparum [2]): 20% | Inhibition (HepG2): 23%

Oc1ccc2nc(Nc3ccccc3)nc(NCCc3ccccc3)c2c1
Inhibition (Plasmodium falciparum [1]): 100% | Inhibition (Plasmodium falciparum [2]): 100% | Inhibition (HepG2): 20%

CCCCCCN1CCCN(Cc2ccc(C(=O)Nc3ccc(C(C)C)cc3)cc2)CC1.O=C(O)C(F)(F)F
Inhibition (Plasmodium falciparum [1]): 93% | Inhibition (Plasmodium falciparum [2]): 50% | Inhibition (HepG2): 40%

COc1c(C2CCN(CCCCNC(=O)C=Cc3cc4cc(Cl)ccc4o3)CC2)ccc2c1CCCC2
Inhibition (Plasmodium falciparum [1]): 87% | Inhibition (Plasmodium falciparum [2]): 19% | Inhibition (HepG2): 33%

N=C(N)NN=CC(=O)Nc1ccc(Cl)cc1.O=S(=O)(O)O
Inhibition (Plasmodium falciparum [1]): 100% | Inhibition (Plasmodium falciparum [2]): 2% | Inhibition (HepG2): 5%

O=C(Nc1ccc(C(F)(F)F)cc1)c1cccc(S(=O)(=O)NC2CCN(Cc3ccccc3)C2)c1.O=C(O)C(F)(F)F (configuration not stated)
Inhibition (Plasmodium falciparum [1]): 88% | Inhibition (Plasmodium falciparum [2]): 0% | Inhibition (HepG2): 39%

Br.CC1(C)NC(N)=NC(=N)N1OCCCOc1ccccc1N
Inhibition (Plasmodium falciparum [1]): 93% | Inhibition (Plasmodium falciparum [2]): 95% | Inhibition (HepG2): 70%

COc1cc2nc(N3CCC(CNC(=O)c4ccc(-c5ccc(C(=O)N(C)C)cc5)c(OCCO)c4)CC3)nc(N)c2cc1OC
Inhibition (Plasmodium falciparum [1]): 96% | Inhibition (Plasmodium falciparum [2]): 18% | Inhibition (HepG2): 10%

Cc1noc(C)c1-c1cccc(CNCc2ccc(-c3ccc(-c4nc5cccc(C)c5[nH]4)cc3)cc2)c1.O=C(O)C(F)(F)F
Inhibition (Plasmodium falciparum [1]): 100% | Inhibition (Plasmodium falciparum [2]): 95% | Inhibition (HepG2): 28%

O=C(NCCCCCN1CCC(c2c[nH]c3ccccc23)CC1)Nc1ccc(I)c(Cl)c1
Inhibition (Plasmodium falciparum [1]): 99% | Inhibition (Plasmodium falciparum [2]): 5% | Inhibition (HepG2): 88%

Br.CCCC1N=C(N)N=C(N)N1c1cccc([N+](=O)[O-])c1 (configuration not stated)
Inhibition (Plasmodium falciparum [1]): 96% | Inhibition (Plasmodium falciparum [2]): 1% | Inhibition (HepG2): 0%

COc1ccc2nccc([C@@H](O)CN3CCC(NCc4cc5c(cc4F)SCC(=O)N5)CC3)c2n1
Inhibition (Plasmodium falciparum [1]): 96% | Inhibition (Plasmodium falciparum [2]): 27% | Inhibition (HepG2): 14%

COc1ccc(C2CC(=O)C3=C(C2)NC(C)=C(C(=O)OC2CCCC2)C3c2cccc(O)c2)cc1OC (configuration not stated)
Inhibition (Plasmodium falciparum [1]): 100% | Inhibition (Plasmodium falciparum [2]): 98% | Inhibition (HepG2): 8%

COc1cccc2c(NN=Cc3cccc(F)c3)ccnc12
Inhibition (Plasmodium falciparum [1]): 99% | Inhibition (Plasmodium falciparum [2]): 44% | Inhibition (HepG2): 12%

COc1ccc(CN2CCC(Oc3cccc(NC(=O)c4ccc(C(F)(F)F)cc4)c3)CC2)cc1.O=C(O)C(F)(F)F
Inhibition (Plasmodium falciparum [1]): 95% | Inhibition (Plasmodium falciparum [2]): 20% | Inhibition (HepG2): 35%

CN(C)CCNC(=O)NC1CN(c2ncnc3cc(-c4ccccc4)sc23)C1.O=C(O)C(F)(F)F
Inhibition (Plasmodium falciparum [1]): 100% | Inhibition (Plasmodium falciparum [2]): 39% | Inhibition (HepG2): 7%
